Several values for one entry are separate records, joined by “and”; a condition that tells them apart may be missing. Equal values may be shown once. Activity calls are given as the source filed them.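 How the source made its calls, unless noted: active means z-score of at least 1.8 in each of two replicates, scored against plate mean and spread of sample wells; inactive means the rest.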
Legend:
[1] = inhibitors of Cryptococcus chitosan production, flow cytometry, Cibacron Brilliant Red staining (AID 1347148; call rule not given here;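 further: compound exposure lasted three days at 37 degrees C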); settings: Cryptococcus neoformans chitosan, stronger effect = lower value; at 10 µM unless noted
[2] = phospholipid biosynthesis inhibitors in animal cells, primary screen, cell-based, LOPAC library, screen 4 (AID 1347384; call rule not given here); settings: phospholipid biosynthesis inhibition screen, at 10 µM
[3] = survival rescue of mitochondrial mutant cells in low glucose, primary screen, MELAS cybrids, Rieske KO mouse fibroblasts, CellTiter-Glo (AID 1508586;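 active means mean z-score across replicates of 1.96 or higher in either the MELAS or the Rieske mutant cell line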;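 further: z relative to plate mean and SD of compound and empty wells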)
[4] = viability rescue of complex I mutant cybrids, primary screen, cell-based, galactose medium, ATP luminescence (AID 1645843); settings: complex I mutant cybrid cells, 72 h, stronger effect = higher value;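 further: positive z means more ATP and so rescue of galactose-driven cybrid death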
[5] = sensitizers of A549 cells to miR-34 induction, primary screen, imaging, A549 dox-inducible miR-34, nuclei and caspase counts (AID 1347080;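 active means compounds whose cell count with miR-34 switched on is under 0.7 times the count with it off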); settings: A549 miR-34 inducible, Hoechst nuclei count, 48 h
[6] = biological target: NAD(+) hydrolase SARM1 (Homo sapiens) (UniProt Q6SZW1); experiment: SARM1 TIR NADase inhibitors, cell lysate, NAD-Glo luminescence (AID 1508614;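 active means compound whose remaining NAD level is above about 45 nM, limit read from the data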); settings: SAM-TIR HEK293T lysate NADase, at 1 µM, stronger effect = higher value
[7] = biological target: Mitogen-activated protein kinase 7 (Homo sapiens) (UniProt Q13164); experiment: ERK5 transactivation activators in reporter cells, primary screen, cell-based, HTS (AID 1508626;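 active means luciferase signal above three times the same-plate solvent-only control wells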;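 further: luciferase driven by Gal4-ERK5 fusion binding five Gal4 sites before minimal TATA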); settings: HeLa Gal4-ERK5 transactivation, 18 h, at 5 µM, stronger effect = higher value
[8] = MELAS cybrid survival, CellTiter-Glo 48 h, stronger effect = higher value
[9] = Rieske KO mouse fibroblast survival, CellTiter-Glo 72 h
[10] = stronger effect = lower value, cell number ratio, induced over uninduced
[11] = measured here: relative caspase fold change +Dox/-Dox
[12] = measured here: total cells with miR-34 induction, stronger effect = lower value
[13] = measured here: total cells without miR-34 induction

Mitogen-activated protein kinase 7 (Homo sapiens), sequence (Q13164 whole entry, looked up, the tested form may be a part): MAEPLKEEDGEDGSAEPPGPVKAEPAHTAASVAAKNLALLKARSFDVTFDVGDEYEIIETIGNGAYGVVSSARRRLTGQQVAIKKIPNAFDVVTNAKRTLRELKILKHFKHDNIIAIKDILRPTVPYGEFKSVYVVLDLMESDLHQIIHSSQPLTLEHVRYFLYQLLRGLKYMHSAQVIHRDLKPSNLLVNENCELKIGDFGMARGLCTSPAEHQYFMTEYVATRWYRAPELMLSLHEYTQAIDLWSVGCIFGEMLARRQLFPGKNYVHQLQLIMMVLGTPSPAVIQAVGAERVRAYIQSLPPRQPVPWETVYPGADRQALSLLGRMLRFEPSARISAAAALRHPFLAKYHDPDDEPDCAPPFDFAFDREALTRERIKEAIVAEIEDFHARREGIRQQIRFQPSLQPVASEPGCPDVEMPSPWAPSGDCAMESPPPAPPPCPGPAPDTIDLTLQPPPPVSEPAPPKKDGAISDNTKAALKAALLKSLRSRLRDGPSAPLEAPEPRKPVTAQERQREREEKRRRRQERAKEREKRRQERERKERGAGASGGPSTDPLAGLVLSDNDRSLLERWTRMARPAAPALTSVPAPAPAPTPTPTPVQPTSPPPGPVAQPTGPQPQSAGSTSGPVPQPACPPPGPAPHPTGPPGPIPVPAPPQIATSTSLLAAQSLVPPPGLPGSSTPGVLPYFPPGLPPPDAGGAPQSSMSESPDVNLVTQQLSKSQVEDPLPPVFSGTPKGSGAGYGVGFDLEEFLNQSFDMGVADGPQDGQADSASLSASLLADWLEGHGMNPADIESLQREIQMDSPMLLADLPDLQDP
NAD(+) hydrolase SARM1 (Homo sapiens), sequence (Q6SZW1 whole entry, looked up, the tested form may be a part): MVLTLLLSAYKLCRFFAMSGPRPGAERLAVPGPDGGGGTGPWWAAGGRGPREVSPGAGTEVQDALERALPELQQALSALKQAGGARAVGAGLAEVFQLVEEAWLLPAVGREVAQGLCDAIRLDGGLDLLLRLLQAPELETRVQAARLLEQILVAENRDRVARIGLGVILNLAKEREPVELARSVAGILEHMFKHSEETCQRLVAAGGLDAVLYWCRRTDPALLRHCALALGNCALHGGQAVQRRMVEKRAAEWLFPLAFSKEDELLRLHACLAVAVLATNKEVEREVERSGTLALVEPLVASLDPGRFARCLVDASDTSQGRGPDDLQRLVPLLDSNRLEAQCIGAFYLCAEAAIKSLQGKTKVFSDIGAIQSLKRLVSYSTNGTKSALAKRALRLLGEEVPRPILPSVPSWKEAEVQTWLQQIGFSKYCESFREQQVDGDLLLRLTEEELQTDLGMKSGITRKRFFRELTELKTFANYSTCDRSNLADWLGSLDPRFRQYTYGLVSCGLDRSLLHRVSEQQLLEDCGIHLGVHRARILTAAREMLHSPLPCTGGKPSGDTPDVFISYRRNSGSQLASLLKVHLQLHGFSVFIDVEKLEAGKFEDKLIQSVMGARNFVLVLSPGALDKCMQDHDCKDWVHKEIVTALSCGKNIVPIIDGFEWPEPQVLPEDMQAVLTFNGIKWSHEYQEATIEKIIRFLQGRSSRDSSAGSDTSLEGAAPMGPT

Compound	fold fluorescence [1]	outcome [2]	z-score [3, 8]	z-score [3, 9]	z-score [4]	fold change [5, 10]	fold change [5, 11]	cell count [5, 12]	cell count [5, 13]	remaining NAD [6]	luciferase signal [7]
COc1cc2c(cc1OC)-c1cc(=Nc3c(C)cc(C)cc3C)n(C)c(=O)n1CC2	11.7 [at 123.3 µM] (inactive)	inactive	1.02 (inactive)	1.81	-0.95 (inactive) and -0.575 (inactive) and 0.465 (inactive)	–	–	–	–	–	–
COc1cc(-c2ccc(=O)[nH]n2)ccc1OC(F)F	7.45 [at 186.4 µM] (inactive)	–	1.87 (inactive) and 1.14 (inactive)	-0.582 and -0.616	0.03 (inactive) and -0.045 (inactive) and 0.53 (inactive)	–	–	–	–	–	–
Cc1cc(O)cc(C)c1Cl	–	–	–	–	–	0.933 (inactive)	1.14	10100	10800	10 nM (inactive)	32 AU (inactive)
OCc1cc(C(O)CNCCCCCCOCCCCc2ccccc2)ccc1O (centres undefined)	–	inactive	0.496 (inactive) and 0.0699 (inactive)	-0.33 and 0.063	–	–	–	–	–	–	–
CC1CCN(CCCC(=O)c2ccc(F)cc2)CC1	–	–	–	–	0.28 (inactive) and -0.14 (inactive)	0.922 (inactive) and 0.888 (inactive) and 0.964 (inactive)	0.574 and 0.823 and 1.18	9000 and 9720 and 9030	9760 and 10900 and 9370	–	–
O=C(NCCN1CCOCC1)c1ccc(Cl)cc1	–	inactive	0.188 (inactive) and 0.694 (inactive)	0.0884 and 0.188	0.645 (inactive) and 0.32 (inactive)	–	–	–	10300 and 10900 and 9280	–	–
NC[C@H]1O[C@H](O[C@H]2[C@H](O)[C@@H](O[C@H]3O[C@H](CO)[C@@H](O)[C@H](N)[C@H]3O)[C@H](N)C[C@@H]2N)[C@H](N)[C@@H](O)[C@@H]1O	–	–	–	–	–	0.901 (inactive)	2.25	11700	13000	10 nM (inactive)	76 AU (inactive)
CC(C)NC[C@@H](O)COc1cccc2ccccc12	–	–	–	–	0.54 (inactive)	0.945 (inactive)	0.937	8050	8520	10 nM (inactive)	52 AU (inactive)
Cc1cc2nc3c(=O)[nH]c(=O)nc-3n(C[C@H](O)[C@H](O)[C@H](O)CO)c2cc1C	–	–	–	–	–	0.873 (inactive)	1.61	7920	9080	10 nM (inactive)	80 AU (inactive)
C=C[C@@]1(C)CC(=O)[C@]2(O)[C@@]3(C)[C@@H](O)CCC(C)(C)[C@@H]3[C@H](O)[C@H](OC(C)=O)[C@@]2(C)O1	–	–	–	–	-0.315 (inactive)	0.943 (inactive)	1.09	9780	10400	10 nM (inactive)	44 AU (inactive)
CC(=O)Nc1c(I)cc(I)c(C(=O)O)c1I	–	–	–	–	–	0.913 (inactive)	2.27	12100	13200	10 nM (inactive)	40 AU (inactive)
CCCOc1ccccc1-c1nc2n[nH]nc2c(=O)[nH]1	6.79 [at 184.3 µM] (inactive)	inactive	0.137 (inactive) and -0.665 (inactive)	-0.13 and -0.629	0.78 (inactive) and -0.305 (inactive) and 1.09 (inactive)	–	–	–	–	10 nM (inactive)	–
CO/N=C1\CN(c2nc3c(cc2F)c(=O)c(C(=O)O)cn3C2CC2)CC1CN (centres undefined)	–	–	–	–	–	0.847 (inactive)	1.93	10700	12600	10 nM (inactive)	40 AU (inactive)
Nc1c2c(nc3c1CCC3)CCCC2	–	–	–	–	-0.465 (inactive)	1.06 (inactive)	2.56	10500	9920	–	–
Oc1c(Cl)cc(Cl)cc1Sc1cc(Cl)cc(Cl)c1O	–	–	–	–	–	0.771 (inactive)	1.86	8360	10800	10 nM (inactive)	24 AU (inactive)
O=C1C(O)=C(O)C(=O)C(O)=C1O	–	–	–	–	–	0.863 (inactive) and 0.913 (inactive)	1.35 and 4.01	9350 and 12000	10800 and 13100	10 nM (inactive)	20 AU (inactive)
CCN(CC)CC1CCCCN1CC(=O)N1c2ccccc2C(=O)Nc2cccnc21 (centres undefined)	–	–	–	–	0.18 (inactive) and -0.135 (inactive)	0.915 (inactive) and 0.926 (inactive)	1.68 and 0.696	10100 and 9240	11000 and 9980	–	–
NC1CCN(c2cccc(Cl)n2)CC1	–	–	–	–	0.81 (inactive) and 0.31 (inactive)	0.969 (inactive) and 0.942 (inactive)	1.72 and 1.85	9480 and 9570	9780 and 10200	–	–
